In PubChem BioAssay (NCATS):
Inconclusive results are not listed. Where a call stands in place of a potency, no number is given. The source made the active and inactive calls. Calls follow the shape of the dose curve; as a rule, active = well fitted inhibition curve with a large enough effect; inconclusive = small, poorly fitted or top-dose-only effect; inactive = flat fitted curve, though single readings scatter.

experiment: Primary qHTS for inhibitors of nuclear receptor binding SET domain protein 2 (NSD2) in an isogenic RCH-ACV NSD2 p.E1099K mutant (9B) (AID 1645876); conditions: RCH-ACV (leukaemia line) NSD2 E1099K (9B) viability, CellTiter-Glo, 72 h; series mostly up to 44.9 µM; also: nearly all actives have a fitted effect of over 70% in size
Potency is read from the fitted curve at half-maximal effect.

Structure (SMILES)	Potency
C[C@@H](C1=C(CCN(C)C)Cc2ccccc21)c1ccccn1	inactive
Cc1ccc(Cl)c(OCC(O)CNC(C)(C)C)c1 (stereo not drawn)	inactive
Cc1c(C)c2c(c(C)c1OC(=O)CCC(=O)OCCO)CC[C@@](C)(CCC[C@H](C)CCC[C@H](C)CCCC(C)C)O2	21.1 µM (active)
CC(=O)O[C@@H]1CC2C3CCc4cc(OC(=O)c5ccccc5)ccc4C3CCC2(C)[C@H]1OC(C)=O (stereo partly drawn)	inactive
CCOC(=O)NNc1ccc(N(CC)CC(C)O)nn1 (stereo not drawn)	inactive
COC(=O)c1cc(Cl)ccc1OC	inactive
CCCCC(CC)COC(=O)c1ccccc1C(=O)O (stereo not drawn)	inactive
O=C(O)c1ccccc1Nc1cc(Cl)ccc1C(=O)O	inactive
CC[N+](CC)(CC)CCOC(=O)C(C1CCCC1)C1CCCC1	21.1 µM (active)
NS(=O)(=O)c1cc2c(cc1Cl)CN(C1CCCCC1)C2=O	inactive
CC(C)C(=O)Nc1cccc(C(F)(F)F)c1	inactive
CCCCNc1ccc(C(=O)OCCN(CC)CC)cc1	inactive
CCOc1ccc(NS(=O)(=O)c2ccc(N)cc2)nn1	inactive
CCN(CC)CC(=O)Nc1c(C)cccc1C(=O)OC	inactive
CCCC(=O)O[C@]1(C(=O)COC(=O)CC)CC[C@H]2[C@@H]3CCC4=CC(=O)CC[C@]4(C)[C@H]3[C@@H](O)C[C@@]21C	inactive
CCOC(=O)O[C@]1(C(=O)OCCl)CC[C@H]2[C@@H]3CCC4=CC(=O)C=C[C@]4(C)[C@H]3[C@@H](O)C[C@@]21C	inactive
Cc1ccc(-c2ccccc2C#N)cc1	inactive
CN(C(=O)C(Cl)Cl)c1ccc(OC(=O)c2ccco2)cc1	inactive
